Screens deposited in PubChem by National Center for Advancing Translational Sciences (NCATS).
Rows were chosen to be rich in hits. Some 2.6% of all compounds tested hit in one or more screens of this group.
TGFb inhibitor = TGF-b pathway inhibition; HepG2 CAGA-GFP TGF-b/SMAD3 reporter, GFP fluorescence, 18 h; TGF-beta stimulated, 500 pg/mL final; Potency, µM (titrated, usually from 46.1 µM), for inactives: top-dose activity, negative = inhibition, actives largely listed as inhibitors; 410,000 compounds, 1.2% hits; AID 588855; note: potency is the fitted concentration of half-maximal effect; % is set by controls: 0 for no effect and ±100 for the full control effect; nearly all actives have a fitted effect of over 65% in size
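Per well, imaged GFP fluorescence of HEPG2 CAGA-GFP cells gives the signal; cells get compound, then TGF-beta (500 pg/mL final), 18 h at 37 degrees C; %Activity versus -TGF-beta and +DMSO controls.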
Giardia killer = kills Giardia lamblia; Giardia lamblia trophozoite viability; activity change, % at 7.66 µM, hits read low; 340,000 compounds, 0.15% hits; AID 540267; in the data active = activity change below about -80%; inconclusive = between about -30% and that limit;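 note: parasites exposed to compound for two days anaerobically before the ATP read; % is set by controls: 0 for no effect and ±100 for the full control effect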
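ATP-content bioluminescence gauges trophozoite survival. Cells (100/well) receive compound and incubate anaerobically for 48 hrs at 37 deg C; detection reagent follows for 15-30 min at room temperature.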
uPA surface inh = inhibitors of cell surface uPA generation; 330,000 compounds, 0.31% hits; cell surface uPA generation assay, qHTS; AID 540303; Potency, µM (highest dose often 38.3 µM), for inactives: at the top dose activity change, negative = inhibition, most hits filed as inhibitors; active = well fitted inhibition curve with a large enough effect; inconclusive = small, poorly fitted or top-dose-only effect; inactive = no such curve, though single readings can be large or run the other way; tested in mouse RAW 264.7 cells; note: potency is the fitted concentration of half-maximal effect; % is set by controls: 0 for no effect and ±100 for the full control effect; nearly all actives have a fitted effect of over 55% in size
ATXN2 expr inh = inhibitors of ATXN2 expression; HEK-293 ATXN2-luciferase reporter, luminescence, 24 h; Potency, µM (titrated, usually from 57 µM), without a hit: top-dose activity change, negative = inhibition, usual class: inhibitors; 360,000 compounds, 0.72% hits; note: potency is the fitted concentration of half-maximal effect; % is set by controls: 0 for no effect and ±100 for the full control effect; nearly all actives have a fitted effect of over 55% in size
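ATXN2-luciferase reporter cells (luciferase flanked by upstream and downstream ATXN2 gene portions) were treated 24 h at 37 °C with compounds at up to 57 uM. SteadyGlo luminescence gave expression; GF-AFC fluorescence gave viability.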
S2 tox = viability counter-screen for ATXN expression inhibitors; S2 cells (HEK-293 line with an ATXN2-luciferase reporter) viability, CellTiter-Fluor protease fluorescence, 24 h; Potency, µM (top dose mostly 56.7 µM), actives largely listed as cytotoxic; 400,000 compounds, 0.49% hits; note: potency is the fitted concentration of half-maximal effect; nearly all actives have a fitted effect of over 40% in size
HepG2 viability = HepG2 cytotoxicity, counter-screen for TGF-b inhibitors; HepG2 CAGA-GFP viability, ATP luminescence, 18 h; Potency, µM (highest dose often 46.1 µM), without a hit: at the highest dose activity change, negative = cytotoxicity, usual class: cytotoxic; AID 588856; 410,000 compounds, 0.76% hits; note: potency is the fitted concentration of half-maximal effect
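HepG2 CAGA-GFP cells (1000/well, DMEM with 1% FBS) received compound, then TGF-beta at 500 pg/mL final, and were incubated 18 hours at 37 degrees C. Viability was read by CellTiter-Glo luminescence. Media-only wells were set as complete cell-killing and DMSO as no toxicity.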
* hit, by the source's call; i = inactive; u = inconclusive; x = no result shown; [ ] = another dose, or the depositor's remark. Unless noted, calls come from the whole dose curve; as a rule, active = well fitted curve in the direction sought with a large enough effect; inconclusive = small, poorly fitted or top-dose-only effect, or another doubt; inactive = no such curve, though single readings can be large; an effect the other way counts as inactive or inconclusive.

SMILES	TGFb inhibitor	Giardia killer	uPA surface inh	ATXN2 expr inh	S2 tox	HepG2 viability
COc1ccc(CNCC(O)(c2ccc(Cl)cc2)c2ccc(Cl)cc2)cc1OC	u	-2.6	-12.5%	u	u	22.4µM*
Cc1c(C(=O)NCCc2ccncc2)cnn1-c1nccc(-c2ccccc2C(F)(F)F)n1	x	x	x	x	i	x
C=C1C(=O)OC2C1CCC(C)=C1C(=O)C3OC3(C)C12 (stereo not drawn)	4.47µM*	9.6	u	7.08µM*	8.91µM*	4.47µM*
COC(=O)C1=C(C)NC(C)=C(C(=O)OCCN2CCN(C(c3ccccc3)c3ccccc3)CC2)C1c1cccc([N+](=O)[O-])c1 (stereo not drawn)	x	x	x	14.1µM*	u	x
O=C(C1CCCN(S(=O)(=O)c2cccc3nsnc23)C1)N1CCN(c2ccccc2Cl)CC1 (stereo not drawn)	14.1µM*	x	x	-21.2%	i	-36.3%
O=C1OC(CN2CCOCC2)CN1N=Cc1ccc([N+](=O)[O-])o1 (stereo not drawn)	3.1%	u	u	-17.8%	i	-10.6%
Cc1ccc(NC(=O)c2nc(S(=O)(=O)Cc3ccccc3F)ncc2Cl)cc1C	u	x	x	x	x	-58.8%
N[C@@H](CCC(=O)N[C@@H](CS)C(=O)NCC(=O)O)C(=O)O	x	x	x	-0.6%[25.6 µM]	i	x
O=c1cc(-c2ccccc2)[nH]c2ccc(F)cc12	u	10.0	0.398µM*	5.0%	i	-1.0%
O=C1OC(CN(Cc2ccccc2)Cc2ccccc2)CN1N=Cc1ccc([N+](=O)[O-])o1 (stereo not drawn)	-5.4%	-93.9*	6.2%	-15.7%	i	-6.6%
O=C(C1CCCCC1)N1CCOc2ccc(CN3CCN(Cc4ccccn4)CC3)cc2C1	x	x	x	x	i	x
Cc1cccnc1-c1cccc2c1OC(CNC(=O)C1CCCc3c1[nH]c1ccccc31)C2 (stereo not drawn)	x	x	x	x	i	x
COc1ccc(S(=O)(=O)N2CCC(C(=O)N3CCN(C)CC3)CC2)cc1Cl	-16.2%	-13.2	-1.4%	0.4%	i	-16.6%
O=C(/C=C/c1ccc([N+](=O)[O-])cc1)Nc1ncc([N+](=O)[O-])s1	12.6µM*	-82.4*	u	x	u	-26.5%
CC(Oc1ccc(F)cc1)C(=O)N1CCC(c2nc3ccccc3s2)CC1 (stereo not drawn)	u	x	x	u	u	12.6µM*
O=C(NNC(=O)c1ccc(NC(=O)c2ccccc2)cc1)c1ccc(F)cc1	4.8%	-14.1	-3.4%	2.7%	i	-0.2%
CC(=O)CSc1ccc(-c2nc3cc(C)c(C)cc3[nH]2)cn1	u	u	-17.3%	u	u	-21.6%
CC(C)COc1ccc(CC(=O)NO)cc1	3.1%	x	x	x	x	3.2%
CCOC(=O)c1cc(-c2ccccc2)n(CCCC(=O)Nc2cccc(Cl)c2C)c1C	11.2µM*	x	x	x	x	-56.4%
c1ccc2c(c1)C1=NCCN1c1ccccc1-2	10µM*	x	x	x	i	-24.0%
Cc1c(C(=O)NCC2(N3CCOCC3)CCCCCC2)cnn1-c1nccc(-c2ccccc2F)n1	x	x	x	x	i	x
CCOC(=O)c1sc(NC(=O)CCc2ccccc2)nc1C	31.1%	25.0	4.47µM*	x	i	-25.9%
COc1cccc(CN2C(=O)NC(C)(C3CCN(Cc4cc(F)cc(F)c4)CC3)C2=O)c1OC (stereo not drawn)	x	x	x	x	i	x
CCO[C@H](Cc1ccc(OCCc2ccc(OS(C)(=O)=O)cc2)cc1)C(=O)O	x	x	x	15.9%	i	x
CCc1nnc(N/N=C/c2cccs2)n1N	12.6µM*	20.7	-12.3%	-9.5%	i	-98.1%
SMILES	TGFb inhibitor	Giardia killer	uPA surface inh	ATXN2 expr inh	S2 tox	HepG2 viability
Cc1ccc(/C=N/n2c(-c3ccccc3)csc2=S)cc1	x	x	x	-1.3%	i	x
O=C(c1cccs1)N1CCCc2cc(NS(=O)(=O)c3ccc(F)cc3F)ccc21	u	x	x	-16.6%	u	-40.3%
O=C(Nc1cc(Cl)cc(Cl)c1)c1ccc(F)c(S(=O)(=O)N2CCc3ccccc32)c1	3.98µM*	x	x	x	x	-75.6%
CCOC(=O)COc1ccc2c(C)c(CCN(CC)CC)c(=O)oc2c1	x	x	x	x	i	x
CCCCNc1c(-c2ccc(-c3ccc(OC)cc3)c(OC)c2)nc2ccccn12	u	-10.4	12.6µM*	u	i	-72.7%
CCCN1C(=O)c2[nH]nc(-c3ccccc3O)c2C1c1cccc(OCc2ccccc2)c1 (stereo not drawn)	11.2µM*	x	x	x	x	15.8µM*
O=C(/C=C/C(Cl)(Cl)Cl)Nc1ccc(Cl)cc1	u	-10.6	-10.3%	u	u	12.6µM*
Brc1cccc(CNc2nc3ccccc3n2CCN2CCCCC2)c1	u	-12.1	u	-12.3%	u	-57.7%
COc1ccc(-c2cccc3c2OC(CNC(=O)c2ccc4c(c2)OCO4)C3)nn1 (stereo not drawn)	x	x	x	x	i	x
O=C(NCCc1nnc2n1CCN(Cc1ccc(F)c(F)c1)CC2)c1ccoc1	x	x	x	x	i	x
c1ccc2c(c1)-c1nc3ccccc3cc1C2N1CCOCC1 (stereo not drawn)	-0.2%	24.3	-2.9%	13.2%	i	-34.6%
CC(C)CC(=O)N1CCN(Cc2ccc(Cl)cc2)CC1	-15.3%	8.2	-1.4%	-16.0%	i	1.8%
Clc1ccc2[nH]c(-c3ccccc3)cc2c1	-11.2%	6.3	12.5%	48.5%	i	-17.7%
COC(=O)C1=C(C)N(CCC2=CCCCC2)C(=O)C1	-5.4%	4.0	-10.1%	22.1%	i	-0.5%
COC(=O)C1CCN(C2=C(NS(=O)(=O)c3ccc(Cl)cc3)C(=O)c3ccccc3C2=O)CC1	u	-5.5	-0.9%	-25.4%	u	-63.6%
OC(COc1ccc(Br)cc1)CN1CCOCC1 (stereo not drawn)	2.1%	7.4	7.7%	5.6%	i	2.82µM*
O=C(NC(Nc1ncc(S(=O)(=O)c2ccc([N+](=O)[O-])cc2)s1)(C(F)(F)F)C(F)(F)F)c1ccc(Cl)cc1	u	-3.6	-12.8%	14.1µM*	u	-39.2%
CCC(C)Sc1cccc(-c2nc3ccc(Cl)cn3c2NCc2ccccc2)c1 (stereo not drawn)	u	41.1	u	-31.8%	i	-6.8%
CN(C)CC1CCC/C(=C/c2ccc(Cl)cc2)C1=O (stereo not drawn)	u	8.9	-3.4%	u	11.9µM*	-4.0%
C=C1C(=O)C=C2CN(C(=O)c3ccccc3)[C@@](Cc3ccc(F)cc3)(C(=O)OC)[C@@H]12	1.78µM*	u	u	3.16µM*	4.47µM*	3.16µM*
